The subject of one assay is ICS. Put plainly: qHTS profiling for inhibitors of Plasmodium falciparum proliferation (AID 504749). Also: potency is read from the fitted curve at half-maximal effect. As to conditions: P. falciparum in erythrocytes, SYBR Green DNA, 72 h; series mostly up to 28.7 µM. Summed up: (§1)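 P. falciparum-infected erythrocytes (0.3% parasitemia, 2.5% hematocrit) incubated with compound 72 h at 37 C, 5% CO2. Parasite DNA detected by SYBR Green after lysis, overnight at room temperature; normalised to 0.29 uM artemisinin and DMSO.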

The test system of a further assay is JCK. The description is as above. As to conditions: P. falciparum in erythrocytes, SYBR Green DNA, 72 h; series mostly up to 28.7 µM. Summed up: as §1
The test system of the next assay is N140. Described as above. As to conditions: P. falciparum in erythrocytes, SYBR Green DNA, 72 h; series mostly up to 28.7 µM. Summed up: as §1
Another assay concerns P93_24. The description is as above. As to conditions: P. falciparum in erythrocytes, SYBR Green DNA, 72 h; series mostly up to 28.7 µM. In short, it runs like this:
as §1

In a further assay the test system is P94_40. The description is as above. As to conditions: P. falciparum in erythrocytes, SYBR Green DNA, 72 h; series mostly up to 28.7 µM. Summed up:
as §1

Another assay relates to PAD. The assay is described as above. As to conditions: P. falciparum in erythrocytes, SYBR Green DNA, 72 h; series mostly up to 28.7 µM. Summed up: as §1
The next assay deals with PC15. Described as above. As to conditions: P. falciparum in erythrocytes, SYBR Green DNA, 72 h; series mostly up to 28.7 µM. In short, it runs like this: as §1
For the next assay, the system named is PC49. Described as above. As to conditions: P. falciparum in erythrocytes, SYBR Green DNA, 72 h; series mostly up to 28.7 µM. In short, it runs like this: as §1
In a further assay the test system is SC27B. The assay is described as above. As to conditions: P. falciparum in erythrocytes, SYBR Green DNA, 72 h; series mostly up to 28.7 µM. In short, it runs like this:
as §1

Another assay concerns TAB109. The assay is described as above. As to conditions: P. falciparum in erythrocytes, SYBR Green DNA, 72 h; series mostly up to 28.7 µM. Summed up:
as §1

Another assay has as its system TAB113. The assay is described as above. As to conditions: P. falciparum in erythrocytes, SYBR Green DNA, 72 h; series mostly up to 28.7 µM. Summed up: as §1
Another assay relates to TAB165. The description is as above. As to conditions: P. falciparum in erythrocytes, SYBR Green DNA, 72 h; series mostly up to 28.7 µM. In short, it runs like this:
as §1

In the next assay the test system is W2. The assay is described as above. As to conditions: P. falciparum in erythrocytes, SYBR Green DNA, 72 h; series mostly up to 28.7 µM. Summed up: as §1
Another assay has as its system KB-3-1. Put plainly: Cytotoxic Profiling of Annotated Libraries Using Quantitative High-Throughput Screening (AID 1296008). Also: % is scaled to controls: 0 for no effect and ±100 for the full control effect. As to conditions: Five cell lines viability, CellTiter-Glo ATP luminescence, 48-72 h; max response: stronger effect = lower value. In short, it runs like this: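 Cells exposed to compounds for 48 or 72 hr at 37 degrees Celsius. Viability read as ATP-coupled luminescence with CellTiter-Glo after 10 min at room temperature.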

The subject of the next assay is PC26. Put plainly: qHTS profiling for inhibitors of Plasmodium falciparum proliferation (AID 504749). Also: potency is read from the fitted curve at half-maximal effect. As to conditions: P. falciparum in erythrocytes, SYBR Green DNA, 72 h; series mostly up to 28.7 µM. In short, it runs like this: as §1

Several values for one entry are separate records, joined by “and”; a condition that tells them apart may be missing. Identical values can stand only once. Inconclusive results are not listed. Values without a mark were called inactive. Activity calls are given as the source filed them. Calls follow the shape of the dose curve; as a rule, active = well fitted inhibition curve with a large enough effect; inconclusive = small, poorly fitted or top-dose-only effect; inactive = flat fitted curve, though single readings scatter.
Also: nearly all actives have a fitted effect of over 60% in size.

In the case of `O=C1N=C2SCCN2C(=O)C1Cc1ccc(Cl)cc1` (stereo unspecified), the Potency result in the assay with ICS, in the assay on JCK, in the assay with N140, in the assay on P93_24, in the assay on P94_40 and with PAD was “inactive” in each case. Also, the Potency entry with PC15, with PC49, in the assay on SC27B, in the assay with TAB109, in the assay on TAB113 and in the assay on TAB165 was “inactive” in each case. Moreover, the Potency result in the assay with W2 is “inactive”. For the same compound, the max response in the assay with KB-3-1 was -9%.
In the case of `CC[C@H]1OC(=O)[C@H](C)[C@@H](O[C@H]2C[C@@](C)(OC)[C@@H](O)[C@H](C)O2)C(C)[C@@H](O[C@@H]2O[C@H](C)C[C@H](N(C)C)[C@@H]2O)[C@](C)(OC)C[C@@H](C)C(=O)[C@H](C)[C@@H](O)[C@]1(C)O` (stereo partly specified), the Potency with ICS was 10 µM (active); with W2, 3.79 µM (active). In addition, the Potency result in the assay with JCK, in the assay with N140, in the assay on P93_24, with P94_40, in the assay on PAD and in the assay on PC49 was “inactive” in each case. In addition, the Potency entry with SC27B, with TAB109, with TAB113 and in the assay on TAB165 was “inactive” each time. For the same compound, in the assay with KB-3-1, the max response was -4.62%.
On to `CN1CCc2c(c3ccccc3n2Cc2ccccc2)C1`, for which the Potency result in the assay on ICS, in the assay with JCK, in the assay on N140, with P93_24, in the assay with PAD and with PC15 was “inactive” throughout. For the same compound, the Potency result with PC49, in the assay on SC27B, with TAB109 and in the assay with TAB113 was “inactive” throughout. Besides, the Potency in the assay with W2 was 2.56 µM (active). The max response with KB-3-1 is 8.09%.
As for `NC(=S)N=Nc1ccc(NN=C(N)N)cc1`, the Potency in the assay on ICS is 5.01 µM (active); in the assay with JCK, 8.91 µM (active); in the assay on N140 it was 7.94 µM (active); with P93_24, 5.01 µM (active); in the assay with P94_40, 7.94 µM (active); with PAD, 11.2 µM (active). Also, the Potency with PC15 was 8.91 µM (active); in the assay with SC27B, 11.2 µM (active); in the assay with TAB109, 11.2 µM (active); in the assay on TAB165, 7.94 µM (active); in the assay on W2, 1.69 µM (active). The max response in the assay on KB-3-1 is -12.2%.
In the case of `CO/N=C(/C(=O)N[C@@H]1C(=O)N2C(C(=O)O)=C(COC(N)=O)CS[C@H]12)c1ccco1`, the Potency in the assay with ICS was 8.91 µM (active). Besides, the Potency result in the assay on JCK, with N140, in the assay on P94_40, with PAD, in the assay with PC15 and in the assay with PC26 was “inactive” in each case. The Potency result in the assay on PC49, in the assay on SC27B, with TAB109, in the assay on TAB113 and with TAB165 was “inactive” throughout. In addition, in the assay on KB-3-1, the max response is -4.54% and -18.4%.
On to `CC(=O)Oc1cccc(C(=O)O)c1OC(C)=O`, for which the Potency entry in the assay on ICS, in the assay with JCK, in the assay with N140, in the assay with P93_24, with P94_40 and in the assay with PAD was “inactive” in each case. Further, the Potency entry in the assay with PC15, in the assay on PC26, with PC49, in the assay on SC27B, in the assay on TAB113 and with TAB165 was “inactive” in each case. The Potency result in the assay on W2 was “inactive”. For the same compound, in the assay on KB-3-1, the max response was -11.2%.
Take `CC(=O)Nc1c(I)c(C(=O)O)c(I)c(N(C)C(C)=O)c1I`: the Potency result in the assay with ICS, with JCK, with N140, in the assay on P93_24, with P94_40 and in the assay with PAD was “inactive” each time. In addition, the Potency result in the assay with PC15, in the assay with PC26, in the assay with PC49, in the assay on TAB109, in the assay with TAB113 and in the assay on TAB165 was “inactive” throughout. In addition, the Potency result in the assay with W2 was “inactive”. The max response with KB-3-1 is 3.77%.
As to `CCCCCCOC(=O)c1cccnc1`, the Potency result in the assay on ICS, with JCK, in the assay on N140, in the assay with P93_24, in the assay on P94_40 and with PAD was “inactive” each time. Further, the Potency entry in the assay with PC15, in the assay with PC26, in the assay with PC49, with SC27B, with TAB109 and in the assay on TAB113 was “inactive” each time. Further, the Potency entry in the assay on TAB165 and with W2 was “inactive” each time. Moreover, the max response in the assay with KB-3-1 was 6.05%.
As to `Cc1cccc(Nc2ncccc2C(=O)O)c1C`, the Potency entry in the assay on ICS, in the assay on JCK, in the assay with N140, in the assay with P93_24, with P94_40 and with PAD was “inactive” throughout. The Potency entry with PC15, in the assay on PC26, in the assay on PC49, in the assay on SC27B, with TAB165 and in the assay on W2 was “inactive” each time. Also, in the assay with KB-3-1, the max response was 14.2%.
Regarding `CO/N=C(\C(=O)N[C@@H]1C(=O)N2C(C(=O)[O-])=C(C[n+]3cccc4c3CCC4)CS[C@H]12)c1csc(N)n1`, the Potency entry in the assay with ICS, in the assay on JCK, in the assay with N140, in the assay on P93_24, in the assay on P94_40 and with PAD was “inactive” each time. In addition, the Potency entry with PC15, with PC26, in the assay on PC49, with SC27B, with TAB109 and in the assay with TAB165 was “inactive” throughout. In addition, the Potency result in the assay on W2 is “inactive”. In addition, in the assay on KB-3-1, the max response is -1.98%.
Turning to `Cn1cc(NC(=O)c2cc(NC(=O)c3cc(NC=O)cn3C)cn2C)cc1C(=O)NCCC(=N)N`, the Potency in the assay with ICS was 3.55 µM (active); in the assay on JCK, 12.6 µM (active); with N140 it was 5.01 µM (active); with P93_24, 5.01 µM (active); in the assay on P94_40, 4.47 µM (active); with PAD it was 5.01 µM (active). The Potency in the assay on PC15 is 7.08 µM (active); in the assay on PC26 it was 13.5 µM (active); in the assay with SC27B it was 11.2 µM (active); in the assay with TAB109, 5.01 µM (active); in the assay with TAB113 it was 5.01 µM (active); in the assay with TAB165, 5.01 µM (active). Moreover, the Potency with W2 was 4.78 µM (active). For the same compound, the max response in the assay with KB-3-1 is 2.85%.
For the compound `CC(C)C1=CC2=CC[C@@H]3[C@](C)(CCC[C@@]3(C)C(=O)O)[C@H]2CC1`, the Potency entry in the assay with ICS, with JCK, in the assay with N140, with P93_24, with P94_40 and in the assay with PAD was “inactive” each time. For the same compound, the Potency result in the assay with PC15, in the assay on PC49, with SC27B, with TAB109, in the assay on TAB113 and in the assay on TAB165 was “inactive” in each case. In the assay with W2, the Potency result was “inactive”. In the assay with KB-3-1, the max response is -11.9%.
`CN1c2c(nc(N)[nH]c2=O)NCC1CNc1ccc(C(=O)NC(CCC(=O)O)C(=O)O)cc1` (stereo unspecified): the Potency result in the assay with ICS, in the assay on JCK, in the assay on N140, in the assay on P93_24, in the assay with P94_40 and in the assay with PAD was “inactive” each time. The Potency entry in the assay with PC15, in the assay on PC26, in the assay with PC49, with SC27B, in the assay on TAB109 and in the assay on TAB165 was “inactive” each time. Moreover, the Potency entry in the assay on W2 was “inactive”. Further, the max response in the assay on KB-3-1 was 9%.
As to `CCN(CC)C(=O)c1cccnc1`, the Potency result in the assay with ICS, with JCK, with N140, with P93_24, in the assay with P94_40 and with PAD was “inactive” each time. Also, the Potency entry in the assay with PC15, with PC49, in the assay with SC27B, in the assay with TAB109, in the assay with TAB113 and in the assay with TAB165 was “inactive” each time. Moreover, the Potency entry in the assay on W2 is “inactive”. Moreover, the max response with KB-3-1 was -8.56%.
As to `CCCOC(=O)c1ccccc1O`, the Potency entry in the assay on ICS, with JCK, with N140, in the assay with P93_24, in the assay on P94_40 and with PAD was “inactive” in each case. Besides, the Potency entry in the assay on PC15, in the assay with PC26, in the assay with PC49, with SC27B, in the assay on TAB113 and in the assay on TAB165 was “inactive” in each case. Further, the max response in the assay with KB-3-1 is -1.94%.
For `COc1ccc2c(c1)OC(C)(C)C(c1ccccc1)C2c1ccc(OCCN2CCCC2)cc1` (stereo unspecified), the Potency is 2.82 µM (active) in the assay on ICS; 5.01 µM (active) in the assay on N140; 5.01 µM (active) in the assay with P93_24; 6.31 µM (active) with P94_40; 8.91 µM (active) in the assay on PAD; 11.2 µM (active) in the assay on PC15. The Potency is 4.78 µM (active) in the assay on PC26; 8.91 µM (active) in the assay on SC27B; 3.16 µM (active) with TAB109; 8.91 µM (active) in the assay with TAB113; 3.16 µM (active) in the assay on TAB165; 1.69 µM (active) in the assay with W2. For the same compound, in the assay on KB-3-1, the max response was -26.5%.

The values are drawn from PubChem BioAssay (NCATS).
